From the supplement of paper PMC11577813, “Eurasian spruce bark beetle detects lanierone using a highly expressed specialist odorant receptor, present in several functional sensillum types” (BMC Biology, 2024)
± gives the standard deviation of the averaged measurements.

System: lanierone-responsive B-neuron OSN class (ItypOR36)
Assay: net action potential response of lanierone B-neuron (blank-subtracted) (spikes/s (Hz)); higher = stronger excitation
Details: 10 µg on filter paper, neuron: B neuron (small spike amplitude)
Procedure: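 Single sensillum recordings from antennal olfactory sensilla of live adult Ips typographus. Each compound was 10 µg in paraffin oil, delivered as a 0.5 s puff. Net response = spikes in the first 0.5 s of response minus the 0.5 s pre-stimulus count, doubled to give Hz, with blank response subtracted. Values are for the small-spike lanierone-responsive B-neuron (putatively expressing ItypOR36), recorded in sensilla co-housing the A-neuron class; N = 1-4, averaged.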

[1] = co-localized A-neuron class: (4S)-cis-verbenol
[2] = co-localized A-neuron class: (5S,7S)-trans-conophthorin
[3] = co-localized A-neuron class: (+)-isopinocamphone
[4] = co-localized A-neuron class: (+)-trans-4-thujanol
[5] = co-localized A-neuron class: ipsdienol
[6] = co-localized A-neuron class: myrcene
[7] = co-localized A-neuron class: p-cymene

C=CC(=C)CC(O)C=C(C)C (racemic) [(±)-Ipsdienol] was tested, and the “net action potential response” value [1] was 2.67 ± 15, the “net action potential response” value [2] was -0.5 ± 3.4 and the “net action potential response” value [3] was -2.67 ± 4.2. The “net action potential response” value [4] was 0 ± 1.6, the “net action potential response” value [5] was -4.67 ± 10 and the “net action potential response” value [6] was -4. The “net action potential response” value [7] was -0.667 ± 1.1.

With COc1ccccc1 [Anisole] the “net action potential response” value [1] was -1.33 ± 8.3, the “net action potential response” value [2] was 0 ± 6 and the “net action potential response” value [3] was -2.67 ± 2.3. For the same compound, the “net action potential response” value [4] was -2.5 ± 4.1, the “net action potential response” value [5] was 2.67 ± 4.6 and the “net action potential response” value [6] was 2. The “net action potential response” value [7] was -3 ± 1.4.

C[C@H]1C(=O)C[C@H]2C[C@@H]1C2(C)C [(-)-Pinocamphone] was tested, and the “net action potential response” value [1] was -2 ± 2, the “net action potential response” value [2] was -4 ± 8.7 and the “net action potential response” value [3] was -1.33 ± 1.1. The “net action potential response” value [4] was 1 ± 3.8, the “net action potential response” value [5] was 0 ± 6 and the “net action potential response” value [6] was 4. The “net action potential response” value [7] was -2 ± 3.5.

In the case of CCC/C=C\CO, the “net action potential response” value [1] is reported as 2 ± 11, the “net action potential response” value [2] is reported as 2 ± 5.3 and the “net action potential response” value [3] is reported as -7.33 ± 4.6. For the same compound, the “net action potential response” value [4] was 2 ± 3.6, the “net action potential response” value [5] was 0.667 ± 3.1 and the “net action potential response” value [6] was 6. The “net action potential response” value [7] was 2.67 ± 4.2.

With CC(C)CCO [3-Methyl-1-butanol] the “net action potential response” value [1] was 3.33 ± 2.3, the “net action potential response” value [2] was 0.667 ± 6.1 and the “net action potential response” value [3] was 1.33 ± 11. For the same compound, the “net action potential response” value [4] was -4 ± 2.3, the “net action potential response” value [5] was -4.67 ± 6.4 and the “net action potential response” value [6] was -6. For the same compound, the “net action potential response” value [7] was -0.667 ± 2.3.

CC/C=C/CCO was tested, and the “net action potential response” value [1] was 2 ± 4, the “net action potential response” value [2] was -5.33 ± 6.1 and the “net action potential response” value [3] was -2 ± 5.3. The “net action potential response” value [4] was -0.5 ± 6.6, the “net action potential response” value [5] was 0 ± 4 and the “net action potential response” value [6] was -2. For the same compound, the “net action potential response” value [7] was -0.667 ± 3.1.
